# Source: PubChem BioAssay
# The source made the active and inactive calls.
# Tests used:
# [1] = E. coli DRC41 culture turbidity changes, primary screen, E. coli filamentation inducer project, strain DRC41, OD650, 48 h (AID 1152);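 note: E. coli MC1000 strain DRC41 lacking acrAB efflux pump and sulA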; conditions: E. coli DRC41 (acrAB sulA), higher = more signal, called active from +8 up or from −8 down
# [2] = small-molecule binders of probe aLefty1, primary screen, biochemical, small-molecule microarray, 635/667 nm fluorescence (AID 1153); conditions: higher = more signal;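 note: score merges spot fluorescence with signal-to-noise ratio from the scanned slide images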
# [3] = PSAC antagonists in infected red cells, primary screen, cell-based, P. falciparum Indochina, OD700, 1 h (AID 1154); conditions: P. falciparum Indochina infected RBC osmotic lysis, higher = more signal, called active from +8 up or from −8 down
# [4] = PSAC antagonists in infected red cells, primary screen, cell-based, P. falciparum Indochina, OD700, 2 h (AID 1155);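 note: lysis reports solute entry through the parasite surface anion channel PSAC; channel blockers reduce lysis of infected cells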; conditions: P. falciparum Indochina infected erythrocytes, osmotic lysis OD700; higher = more signal, called active from +8 up or from −8 down
# [5] = osmotic lysis modulators in infected erythrocytes, primary screen, PSAC antagonist project, cell-based, P. falciparum Indochina, OD700, 3 h (AID 1156); conditions: higher = more signal, called active from +8 up or from −8 down
# [6] = PSAC antagonists in infected red cells, primary screen, cell-based, P. falciparum Indochina, OD700, 18 h (AID 1157); conditions: P. falciparum Indochina infected erythrocytes, osmotic lysis OD700, 18 h; higher = more signal, called active from +8 up or from −8 down
# [7] = modulators of S6 phosphorylation in cells, primary screen, cell-based, A549, cytoblot, luminescence, serum-stimulated (AID 1158); conditions: A549 phospho-S6 cytoblot, 5 h, higher = more signal;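 note: serum-stimulated A549 lung adenocarcinoma cells; signal is phosphorylated S6 detected by cytoblot immunostaining with HRP secondary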
# [8] = target: NADPH oxidase 2 (Homo sapiens) (UniProt P04839); experiment: NOX2-dependent H2O2 signal modulators, primary screen, NOX inhibitor project, cell-based, HEK293-NOX2, PMA-stimulated, Amplex Red fluorescence (AID 1159); conditions: 45 min, higher = more signal, called active from +8 up or from −8 down; note: test concentration not given here
# [9] = target: NADPH oxidase 4 (Homo sapiens) (UniProt Q9NPH5); experiment: NOX4-dependent H2O2 signal modulators, primary screen, NOX inhibitor project, cell-based, HEK293-NOX4, tetracycline-induced, Amplex Red fluorescence (AID 1160); conditions: 45 min, higher = more signal, called active from +8 up or from −8 down
# [10] = target: NADPH oxidase 5 (Homo sapiens) (UniProt Q96PH1); experiment: NOX5-dependent H2O2 signal modulators, primary screen, NOX inhibitor project, cell-based, HEK293-NOX5, Amplex Red fluorescence (AID 1161); conditions: HEK293-NOX5, ionomycin, 45 min, higher = more signal
# [11] = A549 cell viability effects, profiling panel, calcein-AM fluorescence, 48 h, basal (AID 1162); conditions: higher = more signal; note: test concentration not given here
# [12] = adipocyte viability effects, profiling panel, cell-based, 3T3-L1 adipocytes, calcein-AM fluorescence, 48 h, basal (AID 1163); conditions: 3T3-L1 adipocytes viability, higher = more signal; note: test concentration not given here
# [13] = HepG2 cell viability effects, profiling panel, calcein-AM fluorescence, 48 h, basal (AID 1164); conditions: higher = more signal; note: test concentration not given here
# [14] = MM1S cell viability effects, profiling panel, calcein-AM fluorescence, 48 h, basal (AID 1165); conditions: higher = more signal;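 note: viability of MM1S multiple myeloma cells under basal unstimulated conditions; test concentration not given here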
# [15] = basal RPMI8226 viability, no added stimulus, profiling panel, cell-based, calcein-AM fluorescence, 48 h, PK04 Diversity Set (AID 1166); conditions: RPMI8226 myeloma viability, higher = more signal;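 note: cells grown under basal conditions without added stimulus; test concentration not given here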
# [16] = basal HepG2 mitochondrial membrane potential changes, profiling panel, cell-based, JC-1 fluorescence, 24 h, 100 nL compound (AID 1167); conditions: higher = more signal; note: test concentration not given here
# [17] = basal 3T3-L1 adipocyte mitochondrial potential changes, profiling panel, cell-based, JC-1 fluorescence, 3T3-L1 adipocytes, 24 h, 100 nL compound (AID 1168); conditions: JC-1 mitochondrial fluorescence, higher = more signal, called active from +8 up or from −8 down; note: test concentration not given here
# [18] = basal RPMI8226 mitochondrial membrane potential changes, profiling panel, cell-based, JC-1 fluorescence, 24 h, 100 nL compound (AID 1169); conditions: RPMI8226 myeloma, JC-1 mitochondrial potential fluorescence, higher = more signal; note: test concentration not given here
# [19] = basal MM1S mitochondrial membrane potential changes, profiling panel, cell-based, JC-1 fluorescence, 24 h, 100 nL compound (AID 1170); conditions: higher = more signal; note: test concentration not given here
# [20] = A549 lung cancer cell viability effects, profiling panel, resazurin fluorescence, 24 h, PK04 Diversity Set (AID 1171); conditions: higher = more signal, called active from +8 up or from −8 down; note: test concentration not given here
# Chain of NADPH oxidase 5 (Homo sapiens) (Q96PH1 whole entry, looked up): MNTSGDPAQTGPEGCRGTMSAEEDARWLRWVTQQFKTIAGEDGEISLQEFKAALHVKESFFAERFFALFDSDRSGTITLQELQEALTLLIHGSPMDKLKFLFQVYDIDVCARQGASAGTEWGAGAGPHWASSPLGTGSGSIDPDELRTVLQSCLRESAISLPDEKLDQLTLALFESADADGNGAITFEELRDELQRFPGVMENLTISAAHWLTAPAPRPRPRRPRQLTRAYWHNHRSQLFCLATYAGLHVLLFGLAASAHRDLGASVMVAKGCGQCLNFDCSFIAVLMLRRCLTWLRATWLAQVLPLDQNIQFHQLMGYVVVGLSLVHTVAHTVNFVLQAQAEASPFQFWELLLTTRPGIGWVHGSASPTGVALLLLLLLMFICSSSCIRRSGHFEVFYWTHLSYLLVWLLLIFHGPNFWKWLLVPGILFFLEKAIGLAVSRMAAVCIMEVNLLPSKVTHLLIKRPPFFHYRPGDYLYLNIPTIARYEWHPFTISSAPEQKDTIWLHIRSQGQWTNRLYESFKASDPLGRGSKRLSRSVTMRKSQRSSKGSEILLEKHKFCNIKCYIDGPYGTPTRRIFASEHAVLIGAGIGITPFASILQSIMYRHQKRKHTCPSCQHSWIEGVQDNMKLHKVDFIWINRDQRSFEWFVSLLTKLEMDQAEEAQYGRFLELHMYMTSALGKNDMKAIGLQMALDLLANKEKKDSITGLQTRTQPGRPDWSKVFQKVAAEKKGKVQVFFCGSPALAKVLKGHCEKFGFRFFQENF
# Chain of NADPH oxidase 4 (Homo sapiens) (Q9NPH5 whole entry, looked up): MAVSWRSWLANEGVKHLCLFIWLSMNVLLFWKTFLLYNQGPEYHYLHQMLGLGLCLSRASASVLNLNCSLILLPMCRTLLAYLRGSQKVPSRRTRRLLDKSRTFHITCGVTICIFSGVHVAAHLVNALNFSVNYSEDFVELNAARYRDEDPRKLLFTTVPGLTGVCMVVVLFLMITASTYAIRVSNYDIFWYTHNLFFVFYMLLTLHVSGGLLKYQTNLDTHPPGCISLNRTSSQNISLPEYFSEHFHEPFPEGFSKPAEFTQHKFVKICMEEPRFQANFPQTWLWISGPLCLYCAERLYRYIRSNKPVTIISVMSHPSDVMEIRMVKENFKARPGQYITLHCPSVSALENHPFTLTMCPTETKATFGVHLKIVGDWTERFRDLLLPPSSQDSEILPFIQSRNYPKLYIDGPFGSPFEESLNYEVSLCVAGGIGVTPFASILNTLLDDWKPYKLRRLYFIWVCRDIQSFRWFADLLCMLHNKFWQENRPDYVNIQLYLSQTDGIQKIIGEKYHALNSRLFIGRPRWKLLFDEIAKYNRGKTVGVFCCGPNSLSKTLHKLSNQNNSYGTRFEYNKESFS
# Chain of NADPH oxidase 2 (Homo sapiens) (P04839 whole entry, looked up): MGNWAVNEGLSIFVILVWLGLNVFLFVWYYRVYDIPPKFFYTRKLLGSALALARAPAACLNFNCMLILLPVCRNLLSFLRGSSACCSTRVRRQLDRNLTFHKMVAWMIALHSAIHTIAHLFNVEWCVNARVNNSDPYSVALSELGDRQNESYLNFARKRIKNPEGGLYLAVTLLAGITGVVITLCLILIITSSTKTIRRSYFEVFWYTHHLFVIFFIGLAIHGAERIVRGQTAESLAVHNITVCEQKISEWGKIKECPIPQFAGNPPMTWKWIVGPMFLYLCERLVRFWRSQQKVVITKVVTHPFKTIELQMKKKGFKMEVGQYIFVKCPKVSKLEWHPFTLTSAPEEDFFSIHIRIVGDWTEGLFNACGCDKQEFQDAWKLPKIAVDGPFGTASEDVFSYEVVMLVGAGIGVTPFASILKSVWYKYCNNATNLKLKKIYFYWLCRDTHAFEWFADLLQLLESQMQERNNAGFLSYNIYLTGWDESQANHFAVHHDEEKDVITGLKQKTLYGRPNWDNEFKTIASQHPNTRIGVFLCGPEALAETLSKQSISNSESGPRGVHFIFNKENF
SMILES,z-score [1],composite z-score [2],z-score [3],z-score [4],z-score [5],z-score [6],z-score [7],z-score [8],z-score [9],z-score [10],z-score [11],z-score [12],z-score [13],z-score [14],z-score [15],z-score [16],z-score [17],z-score [18],z-score [19],z-score [20]
O=C1OCCC/C=C\[C@H]2OC34C=CCN(c5ccc6ccccc6c5)C(=O)[C@H]3N(CCCCCCO)C(=O)[C@@H]4C12 (stereo not given in full),1.63 (inactive),0.325,3.35 (inactive),-0.781 (inactive),0.562 (inactive),-1.46 (inactive),1.4,1.52 (inactive),0.341 (inactive),2.26,1.21,0.817,2,1.92,0.254,1.02,0.4 (inactive),-0.967,-0.257,-0.0595 (inactive)
C#CCNC(=O)[C@H](Cc1ccccc1)NC(=O)CCC(=O)O,-0.077 (inactive),-0.36,-0.168 (inactive),0.748 (inactive),-0.707 (inactive),0.0401 (inactive),-0.665,0.658 (inactive),-0.198 (inactive),0.0788,-0.281,-0.405,0.0694,0.527,0.0189,-0.821,-0.536 (inactive),0.539,-0.97,-0.119 (inactive)
CN1C(=O)C2C=CC(C(O)Cc3ccccc3)N(Nc3ccccc3)C2C1=O (stereo not given),-1.55 (inactive),-0.0501,1.15 (inactive),0.872 (inactive),0.215 (inactive),0.9 (inactive),-0.709,-1.57 (inactive),-4.77 (inactive),-3.59,0.368,-1.33,0.0486,-1.48,-0.618,-1.32,-1.06 (inactive),0.0363,0.155,-0.528 (inactive)
CCOC(=O)C1=CCC(c2ccc(C)cc2)N(S(=O)(=O)c2ccc(C)cc2)C1 (stereo not given),-0.792 (inactive),0.174,2.05 (inactive),0.901 (inactive),-0.628 (inactive),0.509 (inactive),-0.78,0.63 (inactive),0.637 (inactive),1.17,-1.25,-0.825,-0.743,-0.537,-1.37,5.35,-1.08 (inactive),0.0194,-1.82,0.697 (inactive)
O=C1C2C=CC(C(O)C3CCCCC3)N(Nc3ccc([N+](=O)[O-])cc3)C2C(=O)N1c1ccccc1 (stereo not given),-1.13 (inactive),0.455,21.3 (active),4.73 (inactive),4.92 (inactive),1.42 (inactive),-0.185,-1.03 (inactive),-3.38 (inactive),-4.06,-0.0334,0.652,-0.0914,-0.157,-1.24,-0.876,-2.66 (inactive),-0.143,0.507,-1.06 (inactive)
COC(=O)[C@@]1(Cc2ccc(F)cc2)[C@@H]2[C@@H](CC(=O)[C@H]2CC(=O)C(=O)N(C)C)CN1C(=O)c1ccccc1,-1.78 (inactive),0.334,2.32 (inactive),0.723 (inactive),0.806 (inactive),0.961 (inactive),-0.761,0.366 (inactive),-0.21 (inactive),0.256,-0.294,-1.19,0.27,-0.886,-1.73,1.65,-0.554 (inactive),-0.00425,-1.92,-2 (inactive)
C=CCNC(=O)[C@@H]1[C@H]2C(=O)O[C@H](c3ccccc3)[C@H](c3ccccc3)N2[C@H](c2ccc(OCCO)cc2)[C@@]12C(=O)Nc1ccc(C#CCCO)cc12,-0.41 (inactive),0.656,7.17 (inactive),2.11 (inactive),1.14 (inactive),0.812 (inactive),-0.344,1.67 (inactive),0.442 (inactive),0.688,-1.11,0.422,1.27,-0.563,0.256,1.1,0.0466 (inactive),-0.591,-0.183,0.344 (inactive)
COc1cc2c(cc1O)C(C1CC1)N(Cc1cc3c(cc1Br)OCO3)CC2 (stereo not given),-1.46 (inactive),-0.263,9.09 (active),1.17 (inactive),0.838 (inactive),0.72 (inactive),-0.074,-6.19 (inactive),-3.97 (inactive),-4.81,-3.4,-0.204,-3.79,-3.15,-4.48,-1.85,-0.457 (inactive),-0.472,-2.08,-4.06 (inactive)
CC1CC/C=C\[C@H]2OC34C=CCN(Cn5nnc6ccccc65)C(=O)[C@H]3N(C(CO)C(C)C)C(=O)[C@@H]4C2C(=O)O1 (stereo not given in full),0.532 (inactive),0.0956,2.43 (inactive),0.0805 (inactive),0.752 (inactive),0.527 (inactive),-0.174,1.09 (inactive),0.134 (inactive),2.22,0.101,0.0716,0.0778,0.654,-0.872,-0.388,-0.573 (inactive),-0.637,-0.454,0.238 (inactive)
CN(C)C(=O)[C@@]1(Cc2ccccc2CN=[N+]=[N-])N=C(c2ccc(OCCCO)cc2)O[C@H]1c1ccccc1,0.381 (inactive),1.18,20.9 (active),5.46 (inactive),1.59 (inactive),1.45 (inactive),-0.0813,-2.45 (inactive),-0.0483 (inactive),0.524,-0.62,-0.476,-1.18,-3.03,-3.94,-0.807,-0.215 (inactive),-0.988,-2.52,-0.325 (inactive)
CCCCC(O)C1C=CC2C(=O)N(c3ccccc3)C(=O)C2N1Nc1ccccc1F (stereo not given),-1.06 (inactive),0.328,0.449 (inactive),1.49 (inactive),0.273 (inactive),1.19 (inactive),-1.3,-1.2 (inactive),-4.93 (inactive),-1.88,-0.0693,-0.767,0.297,0.447,-0.812,-1.75,-0.935 (inactive),-0.425,-0.444,-0.684 (inactive)
CC(C)C(CO)N1C(=O)[C@@H]2[C@H]3C(=O)OCC=C[C@H]3OC23C=CCN(C(C)C)C(=O)[C@@H]13 (stereo not given in full),1.4 (inactive),-0.146,-0.237 (inactive),0.139 (inactive),0.333 (inactive),0.649 (inactive),-0.1,0.834 (inactive),0.457 (inactive),1.23,-0.368,0.877,-0.185,-0.181,0.642,-0.304,0.148 (inactive),-0.0287,-0.0116,0.711 (inactive)
C=CCN1C(=O)[C@@]2(O[C@@H](CCO)[C@H]([Si](C)(C)c3ccc(OC)cc3)[C@H]2C)c2cc(NC(=O)c3ccc(OC)cc3)ccc21,-0.0564 (inactive),-0.147,23.3 (active),6.69 (inactive),0.978 (inactive),1.75 (inactive),0.26,-3.81 (inactive),-0.905 (inactive),-0.695,-0.52,-0.196,-4.47,-2.73,-4.36,-1.69,1.58 (inactive),-1.02,-1.97,-2.27 (inactive)
CCN(CC)c1ccc(N2CC=CC34O[C@@H]5/C=C\CCCOC(=O)C5[C@H]3C(=O)N(CCO)[C@@H]4C2=O)cc1 (stereo not given in full),-0.0626 (inactive),0.0999,0.897 (inactive),0.175 (inactive),0.227 (inactive),0.041 (inactive),-0.155,-0.401 (inactive),-0.72 (inactive),0.733,1.05,0.327,0.0797,0.727,-0.509,-0.451,-0.381 (inactive),-0.814,-0.245,-1.8 (inactive)
COC(=O)[C@@]1(Cc2ccc(F)cc2)[C@H]2c3cc(C(=O)N4CCCC4)n(Cc4ccc(C)o4)c3C[C@H]2CN1C(=O)c1ccccc1,-1.63 (inactive),-0.0464,4.25 (inactive),0.713 (inactive),1.57 (inactive),0.886 (inactive),-0.118,-0.0294 (inactive),-0.466 (inactive),-3.03,-0.981,0.681,-0.498,-2.99,-3.74,2.32,0.096 (inactive),-0.486,-2.84,-0.72 (inactive)
CC1CC/C=C\[C@H]2OC34C=CCN(c5ccc(Cl)cc5)C(=O)[C@H]3N(CCO)C(=O)[C@]4(C)C2C(=O)O1 (stereo not given in full),-0.209 (inactive),-0.485,2.73 (inactive),0.402 (inactive),0.0852 (inactive),0.382 (inactive),1.13,1.66 (inactive),0.741 (inactive),3.16,-0.562,0.594,0.107,0.246,0.0105,-0.472,-0.54 (inactive),0.27,2.04,-0.428 (inactive)
C=CCN1C(=O)[C@]2(O[C@H](CCO)[C@@H]([Si](C)(C)c3ccc(OC)cc3)[C@@H]2C)c2cc(N3CCCCC3=O)ccc21,0.143 (inactive),0.0004,4.68 (inactive),2.25 (inactive),-0.328 (inactive),1.7 (inactive),1.14,0.972 (inactive),0.43 (inactive),0.801,-1.25,0.257,-2.15,-2.54,-3.82,-0.61,-0.305 (inactive),-0.982,-1.63,-3.52 (inactive)
CCOC(=O)C1=CCC(c2ccccc2)N(S(=O)(=O)CC[Si](C)(C)C)C1 (stereo not given),-0.348 (inactive),-0.147,2.49 (inactive),0.767 (inactive),-0.0704 (inactive),0.561 (inactive),-0.215,0.183 (inactive),0.976 (inactive),-0.179,-0.557,-0.047,0.413,-1.76,0.582,4.48,-0.0119 (inactive),-0.119,-1.66,0.866 (inactive)
